The list is not random: actives were taken first. Their share in the collection is about 1.6%.
KCNQ2 block: inhibitors of rat KCNQ2 potassium channel; 310,000 compounds, 1.1% hits; AID 2156; O88943; B-score at 10 µM; CHO-K1 KCNQ2, FluxOR thallium flux, 20 min; active compounds read low;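 active = fluorescence ratio B-score at most minus 3 library SDs, with starting brightness B-score within 2 library SDs, cut at about -5.5 in these data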
Target sequence (O88943 whole entry, looked up): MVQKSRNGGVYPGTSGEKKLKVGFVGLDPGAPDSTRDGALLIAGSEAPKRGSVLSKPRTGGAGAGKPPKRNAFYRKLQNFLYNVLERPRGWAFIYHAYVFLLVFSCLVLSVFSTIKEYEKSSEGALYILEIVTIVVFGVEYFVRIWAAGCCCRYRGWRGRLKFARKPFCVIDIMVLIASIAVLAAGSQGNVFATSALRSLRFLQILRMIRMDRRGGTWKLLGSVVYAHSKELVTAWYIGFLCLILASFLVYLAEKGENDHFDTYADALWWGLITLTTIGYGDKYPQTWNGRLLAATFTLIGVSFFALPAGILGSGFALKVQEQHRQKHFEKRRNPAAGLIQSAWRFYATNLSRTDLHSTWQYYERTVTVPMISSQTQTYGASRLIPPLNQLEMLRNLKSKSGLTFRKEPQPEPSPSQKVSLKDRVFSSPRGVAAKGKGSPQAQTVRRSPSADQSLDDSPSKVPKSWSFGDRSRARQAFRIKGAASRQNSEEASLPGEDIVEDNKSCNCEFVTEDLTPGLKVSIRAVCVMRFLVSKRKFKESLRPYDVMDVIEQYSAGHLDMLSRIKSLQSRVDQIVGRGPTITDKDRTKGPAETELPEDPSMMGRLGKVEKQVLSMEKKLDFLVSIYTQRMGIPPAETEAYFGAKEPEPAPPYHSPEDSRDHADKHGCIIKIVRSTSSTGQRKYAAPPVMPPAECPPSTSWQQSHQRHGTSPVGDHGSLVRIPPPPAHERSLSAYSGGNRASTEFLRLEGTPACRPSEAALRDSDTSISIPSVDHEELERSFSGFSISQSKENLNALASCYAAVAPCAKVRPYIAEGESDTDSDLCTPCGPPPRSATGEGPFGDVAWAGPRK
KCNQ2 pot: enhances the rat KCNQ2 potassium channel; B-score at 10 µM; 310,000 compounds, 0.54% hits; O88943; AID 2239; CHO-K1 KCNQ2, FluxOR thallium flux fluorescence; active compounds read high;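 active = fluorescence ratio B-score at least 3 SD of library B-scores, with initial fluorescence B-score within 3 of them, cut at about 5.3 in these data; same plate scores as AID 2156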;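 also: B-score of peak minus minimum over baseline fluorescence ratio after K+ and Tl+ stimulus; positive B-score means potentiation of KCNQ2 with more thallium influx and brighter signal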
Large screens that a line does not name were inactive.

CC(OC(=O)CC1CCCC1)C(=O)Nc1ccc(S(N)(=O)=O)cc1 (configuration not stated)	none
COc1ccc(-c2nc3cccc(C)n3c2NCc2ccco2)cc1OC	KCNQ2 block -6
CC1(C(=O)Nc2nc3ccccc3s2)CC1(Br)Br (configuration not stated)	none
COC(=O)c1ccc(=O)n(Cc2ccc3c(c2)OCO3)c1	none (no result: KCNQ2 pot)
CCCCN(C(=O)C(C)Oc1ccc(Cl)cc1)c1c(N)n(CCCC)c(=O)[nH]c1=O (configuration not stated)	none (no result: KCNQ2 pot)
COc1ccc(CCNc2nc(C)nc3c2oc2ccccc23)cc1OC	KCNQ2 block -5.63
O=Cc1ccc(O)c2ncccc12	KCNQ2 pot 7.17
COc1ccc(CC(=O)Nc2nc(C)cs2)cc1	none (no result: KCNQ2 pot)
COc1cccc(CN2CCN(C(=O)c3cc(-c4ccncc4)nc4ccc(C)cc34)CC2)c1	KCNQ2 block -5.9
COc1ccc(C[C@H]2CN3C(=NC[C@@H]3Cc3ccccc3)N2CCNC(=O)c2ccc(C)c(Br)c2)cc1	KCNQ2 block -5.8
O=C(N/N=C/c1ccccn1)c1cc(C2CC2)nc2ccccc12	none (no result: KCNQ2 pot)
COc1ccc(/C(C)=N/Nc2ccc(C(=O)O)cc2)c(OC)c1	none (no result: KCNQ2 pot)
Cc1ccc(C)c(-c2cc(C(=O)Nc3cccnc3)c3ccccc3n2)c1	KCNQ2 block -6.3
O=c1nc2n(c3ccc([N+](=O)[O-])cc13)CCCCC2	none (no result: KCNQ2 pot)
Cc1[nH]n(-c2ccccc2)c(=O)c1C(C[N+](=O)[O-])c1ccccc1Cl (configuration not stated)	none (no result: KCNQ2 pot)
Cc1ccc(CN(Cc2ccccn2)C(=O)Nc2ccc(C)c(C)c2)cc1	KCNQ2 block -6.8
O=C(c1ccc(OCCN2CCCCC2)cc1)c1c(-c2ccc(O)cc2)sc2cc(O)ccc12	KCNQ2 block -5.98
COc1ccc(CC2(CO)CCN(S(=O)(=O)c3sccc3C)CC2)cc1	none (no result: KCNQ2 pot)
Cc1ccc(S(=O)(=O)N2c3ccccc3OCC2c2ccccc2)cc1 (configuration not stated)	none (no result: KCNQ2 pot)
C=CCSc1nc(N)c(C#N)c(-c2ccc(C)cc2)c1C#N	none (no result: KCNQ2 pot)
O=C1NC(Cc2c[nH]c3ccccc23)C(=O)N1Cc1ccccc1 (configuration not stated)	none (no result: KCNQ2 pot)
CC1(c2nnc(-c3cccc(Cl)c3)o2)CC(c2ccc(F)cc2)=NO1 (configuration not stated)	none (no result: KCNQ2 pot)
Cc1ccc(OCC(=O)N2N=C(c3ccc(Cl)cc3)CC2c2ccco2)c([N+](=O)[O-])n1 (configuration not stated)	KCNQ2 block -8.3
O=C(NCCc1ccccc1)c1ccccc1Cl	none (no result: KCNQ2 pot)
Cc1ccc(Cl)cc1N1CCN(C(=O)C2(S(=O)(=O)c3ccc(Cl)cc3)CC2)CC1	KCNQ2 block -6.2
CCN(CC)C(=S)SCC(=O)c1ccc(F)cc1	none (no result: KCNQ2 pot)
CN1CCN(C(=O)CSc2nc(-c3ccco3)cc(C(F)(F)F)n2)CC1	none
Cc1ccc(S(=O)(=O)N2CCC(C(=O)OCC(=O)N(Cc3ccccc3)C(C)(C)C)CC2)cc1C	KCNQ2 block -6.5
Cc1ccc(NC(=O)NC(=O)c2cnccc2C(F)(F)F)c(C)c1	none
O=C(NCCCN1CCOCC1)c1cc(-c2ccc(Br)cc2)nc2ccccc12	KCNQ2 block -6.8
Cc1ccc(S(=O)(=O)CCC(=O)c2ccc(F)cc2)cc1	none (no result: KCNQ2 pot)
COc1cc(OC)cc(-c2nnc(SCC(=O)Nc3cccc(C(=O)O)c3)s2)c1	none
CCN1C(=O)[C@H]2[C@@H](c3ccc(C)cc3)N3C(=O)N(c4cccc(Br)c4)C(=O)[C@@]3(CC(C)C)[C@H]2C1=O	none
COc1ccc(-c2cc3nc(-c4ccccc4)cc(N4CCC5(CC4)OCCO5)n3n2)cc1	KCNQ2 block -6.5
Cc1ccc(NC(=O)c2ccc(F)cc2F)cc1NS(C)(=O)=O	none
O=C(/C=C/c1ccc(F)cc1)NCCc1ccc2c(c1)OCCO2	none (no result: KCNQ2 pot)
CC(C)Cn1c(-c2cc([N+](=O)[O-])ccc2Cl)nc2c1c(=O)[nH]c(=O)n2Cc1ccccc1	KCNQ2 pot 7.44
N#Cc1nc(COc2ccccc2)oc1N1CCN(Cc2ccccc2)CC1	KCNQ2 block -6.38
Cn1c(N2CCN(C(c3ccccc3)c3ccccc3)CC2)nc2ccccc21	KCNQ2 block -12.5
COc1ccc(S(=O)(=O)N2CCCOC2CNC(=O)C(=O)NCc2ccccn2)cc1 (configuration not stated)	none (no result: KCNQ2 pot)
COCCNC(=O)c1onc(CSc2ccc(C(C)C)cc2)c1C(=O)O	none
COc1ccc(CN(C)C(c2ccccc2)c2nnnn2-c2ccccc2C)c(OC)c1C (configuration not stated)	KCNQ2 block -6
CC(C)c1cc(C(F)(F)F)n2nc(C(=O)Nc3ccc(-n4cnnn4)cc3)cc2n1	none (no result: KCNQ2 pot)
CC1(C)Cc2ccccc2-c2nc(NN)[nH]c(=O)c21	none (no result: KCNQ2 pot)
CCN(c1ccccc1)S(=O)(=O)c1ccc(C(C(=O)OC)C(=O)OC)c([N+](=O)[O-])c1	none (no result: KCNQ2 pot)
CCN1CCN(CCNC(=O)c2ccc(/C=C3/Sc4ccccc4N(Cc4cccc(Cl)c4)C3=O)cc2)CC1	none (no result: KCNQ2 pot)
COc1ccc(N2CCN(C(=O)CN(c3ccc(OC)cc3)S(=O)(=O)c3ccccc3)CC2)cc1	none (no result: KCNQ2 pot)

Compound activity from PubChem.
